Measurements: PubChem BioAssay AID463173 (ICCB-Longwood Screening Facility, Harvard Medical School, 2010)
About 1,700 (3.3%) of roughly 52,000 compounds were called active. The sample holds actives, similar compounds and a random draw of the others, so the mix is not that of the screen. Cut-off read from the data, not from the text of the source: active = survival mostly below about 52% (no sharp cut-off); inactive = mostly above about 56%.

What follows are compounds tested on Wild type (assay: growth inhibition of S. aureus wild type versus tarO mutant, primary screen, teichoic acid synthesis inhibitors, RN4220, OD600 (AID 463173)). Conditions: S. aureus RN4220 wild type/DeltatarO growth, OD600, 18 h, active compounds read low, screened at 18.75 µg/mL (by protocol).

Compound	survival
Cc1cc(C)cc(Nc2ncnc3sc4c(c23)CCCC4)c1	-3% (active)
O=C(Nc1ccccc1F)C(Cc1ccccc1)N1Cc2ccccc2C1=O (stereo not drawn)	75% (inactive)
COc1ccc(C2C=C(c3ccc(Cl)cc3)Nc3nc(-c4ccc(Cl)cc4)nn32)cc1 (stereo not drawn)	88% (inactive)
CCN1CCC(N(Cc2ccc(F)cc2)C(=O)Nc2ccc(C)c(F)c2)CC1	87% (inactive)
CC1CCc2nc3ncn(Cc4ccccc4C#N)c(=O)c3cc2C1 (stereo not drawn)	71% (inactive)
Cc1nc(-c2ccc(C)c(S(=O)(=O)N3CCC(C(=O)Nc4ccc(Cl)cc4)CC3)c2)no1	121% (inactive)
Cc1ccccc1Cn1cnc2nc3c(cc2c1=O)CC(C)CC3 (stereo not drawn)	0% (active)
COc1ccc(-c2nc3ccccc3o2)cc1NC(=O)COc1ccc(C(C)(C)C)cc1	2% (active)
Cn1cc(S(=O)(=O)c2ccccc2)c(=O)c2cc(F)c(N3CCN(c4ccccc4)CC3)cc21	135% (inactive)
COc1cc(NC(=O)c2nc3ccccc3nc2N2CCCCC2)cc(OC)c1OC	82% (inactive)
O=C(CCn1cnc2onc(-c3ccc(F)cc3)c2c1=O)N1CCN(c2ccccc2F)CC1	-6% (active)
O=C(CCn1c(=O)c2ccccc2n(Cc2cccc(Cl)c2)c1=O)NCCc1ccccc1	74% (inactive)
CCOc1ccc(CCNC(=O)c2nnc(Cc3cc(OC)c(OC)c(OC)c3)o2)cc1OCC	85% (inactive)
CC(C)(C)OC(=O)N1CCC2(CC1)C(C#N)=C(N)OC1=C2C(=O)CCC1	104% (inactive)
COc1ccc(CNC(=O)C2CCN(c3nc4ccccc4[nH]3)CC2)cc1OC	47% (inactive)
COc1ccccc1OCCCn1c(C2CC(=O)N(c3ccc(F)cc3)C2)nc2ccccc21 (stereo not drawn)	101% (inactive)
COc1ccc(Cl)cc1NC(=O)C(C)N1Cc2ccccc2C1=O (stereo not drawn)	85% (inactive)
Cc1ccc(C(=O)CSc2nnc(-c3ccccc3)n2-c2ccccc2)cc1	79% (inactive)
CCCCOc1ccc(S(=O)(=O)Nc2ccc(-c3ccc(N4CCCCCC4)nn3)cc2)cc1	75% (inactive)
Cc1ccc(C)c(N2CCN(C(=O)c3cn(CC(C)C)c(=O)c4c3c3ccccc3n4C)CC2)c1	17% (active)
CC(CNC(=O)c1csc2c1CCCCC2)c1ccccc1 (stereo not drawn)	0% (active)

Compound	survival
COc1ccc(NC(=O)C(C)N2Cc3ccccc3C2=O)cc1OC (stereo not drawn)	75% (inactive)
Cc1ccc(C2Nc3cc(C)c(C)cc3-n3c(-c4ccccc4)c4c(=O)n(C)c(=O)n(C)c4c32)o1 (stereo not drawn)	77% (inactive)
O=C(c1ccc(F)cc1)n1nc(-c2ccccc2)nc1NCc1ccco1	9% (active)
CCn1nc(CC(=O)Nc2nnc(CC(=O)N3CCCC3)s2)c2ccccc2c1=O	95% (inactive)
COc1cc(NC(=O)CSc2ncc3c(n2)-c2ccc(Cl)cc2N(Cc2ccccc2)S3(=O)=O)cc(OC)c1	65% (inactive)
CNC(=O)Nc1ccc2nc(C)sc2c1	112% (inactive)
Cc1ccc(Nc2c(-c3ccc(C)cc3)nc3ccc(C)cn23)cc1	121% (inactive)
Cc1oc2ccc(O)c(CN3CCCC(C)C3)c2c1C(=O)Nc1ccccc1 (stereo not drawn)	91% (inactive)
Cc1ccc(Nc2c3c(nc4ccccc24)CCC3)cc1F	2% (active)
CCOc1ccc(-c2cn3c(n2)sc2cc(C(=O)NCCCN4CCCCC4)ccc23)cc1	-1% (active)
Cc1cccc(-c2nc(CN3CCCC(C(=O)NCc4ccc(Cl)cc4)C3)c(C)o2)c1 (stereo not drawn)	2% (active)
c1ccc(N2CCN(c3ncnc4c3nc3n4CCCCC3)CC2)cc1	72% (inactive)
Cc1ccc(CCNC(=O)c2cc3c(=O)oc4ccccc4c3s2)cc1	73% (inactive)
Fc1cccc(Cl)c1CNc1n[nH]c(-c2ccco2)n1	83% (inactive)
COc1ccc(OC)c(CNC(=O)Cc2ccc(NC(=O)N3CCSc4ncccc43)cc2)c1	64% (inactive)
Cc1cccc(CNS(=O)(=O)c2ccc3[nH]c(=O)ccc3c2)c1	124% (inactive)
CNC(=O)CSc1ncnc2sc3c(c12)CCCC3	104% (inactive)
Cc1ccc(CN2CCCN(CC(=O)Nc3ccc(C)cc3C)S2(=O)=O)cc1	85% (inactive)
Cc1[nH]c(=O)[nH]c(=O)c1/C=N\NC(=O)c1cc2ccccc2o1	111% (inactive)
Cc1cc(C)cc(NC(=O)CSc2nncn3c2cc2occc23)c1	66% (inactive)
COc1ccccc1-c1c(C)nn2c(N3CCN(c4ccccc4)CC3)cc(C)nc12	70% (inactive)

Compound	survival
Cc1cc(C)c(-c2n[nH]c3c2C(c2ccccc2F)N(Cc2ccco2)C3=O)c(O)c1 (stereo not drawn)	8% (active)
CCOc1ccccc1CNC(=O)CCc1c(C)nn(-c2ccc(N3CCCC3)nn2)c1C	71% (inactive)
Cc1ccccc1CSc1nc2ccsc2c(=O)n1CCC(C)C	74% (inactive)
CCOC(=O)CSc1nc2cc3c(cc2c(=O)n1CCCC(=O)NCCc1ccc(OC)c(OC)c1)OCO3	-4% (active)
CCc1ccc(NC(=O)c2ccc(F)c(S(=O)(=O)N(C)C3CCCCC3)c2)cc1	71% (inactive)
Cc1nc2ccccc2c(=O)n1/N=C1\C(=O)N(C)c2ccccc21	108% (inactive)
Cc1ccc(N2CCN(C(=O)c3c(C)oc4ncnc(N5CCOCC5)c34)CC2)c(C)c1	83% (inactive)
Cc1nc2ccccn2c(=O)c1NC(=O)c1ccccc1Cl	129% (inactive)
CCNC(=O)C1CCN(c2nc3ccccc3nc2C(F)(F)F)CC1	148% (inactive)
Cc1ccc(-n2nc(C(=O)Nc3ccc(C)c(F)c3)c(=O)n(C)c2=O)cc1	68% (inactive)
CC1CCCCN1c1nc(-c2ccc(C(C)(C)C)cc2)nc2ccccc12 (stereo not drawn)	1% (active)
CCOC(=O)C1CCN(C(=O)c2cc3sc(C)cc3n2C)CC1	89% (inactive)
COc1cc(CNCCSc2nnnn2C)ccc1OCc1ccccc1C	68% (inactive)
Cc1ccc2oc(-c3cc(NC(=O)Cc4ccccc4)ccc3Cl)nc2c1	70% (inactive)
Nc1nonc1-c1nc2ccccc2n1Cc1ccc(Br)cc1	93% (inactive)
Cc1cc(C)c(S(=O)(=O)NCCc2sc3nc(-c4ccc(F)cc4)nn3c2C)c(C)c1	63% (inactive)
COc1ccc(C(=O)NCCn2cc(SCC(=O)Nc3ccccc3)c3ccccc32)cc1OC	65% (inactive)
O=C(Nc1sc2c(c1C(=O)Nc1cccc(Cl)c1)CCCC2)c1cccs1	140% (inactive)
CC1CCCN(c2nc3c(-c4ccc(Cl)cc4)nnn3c3ccccc23)C1 (stereo not drawn)	83% (inactive)
CNc1nc(OCC#N)nc(N2CCCCC2)n1	119% (inactive)
COc1ccc(S(=O)(=O)N(Cc2ccccc2)Cc2nc3ccccc3c(=O)[nH]2)cc1	113% (inactive)
